According to PubChem BioAssay AID743395 (Broad Institute, 2014):
Out of some 1,200 compounds screened, about 480 (40%) were called active. The rule behind the calls is not given here. The set was probably picked from earlier hits. The list is a sample of the results. Potency and affinity values are given separately.

Experiment: HepG2 cell cytotoxicity, dose response, cytotoxicity control, CellTiter-Glo luminescence, cherry-pick, set 2 (AID 743395);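 note: 0% = neutral control wells and -100% = positive control wells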
Conditions: HepG2 viability, CellTiter-Glo ATP luminescence, 72 h; series mostly up to 26 µM; activity change, negative = cytotoxicity: at the top concentration

SMILES | activity change, negative = cytotoxicity
Cc1ccc(C(=O)OCC(=O)NCc2cc(C)c(O)c(C)c2)cc1S(=O)(=O)N1CCCCC1 | 6.09% (inactive)
CC(OC(=O)CCCC(=O)Nc1ccc(F)cc1)C(=O)c1ccccc1 (stereo unspecified) | 10.3% (inactive)
CC1Cc2ccccc2N1S(=O)(=O)c1cccc(C(=O)N2CCN(c3ncccn3)CC2)c1 (stereo unspecified) | -22.5% (inactive)
COc1ccccc1N1CCN(C(CNS(=O)(=O)c2cccs2)c2cccnc2)CC1 (stereo unspecified) | -8.06% (inactive)
CN(C[C@H](Cc1ccccc1)N(C[C@H](Cc1ccccc1)N(CCC(C)(C)C)N=O)N=O)N=O | -0.701% (inactive)
O=C1c2cccc3c(O)ccc(c23)C(=O)N1c1ccc(Cl)cc1 | -9.52% (inactive)
N#CC1=C(N)OC2=C(CCc3ccccc32)C1c1ccccc1Cl (stereo unspecified) | 3.32% (inactive)
COc1nc(N)nc(NC(=O)c2cccs2)c1N=O | -14.8% (inactive)
Cc1ccc(Cc2c(-c3ccc(C)cc3)nc3c(C)cc(Br)cn23)cc1 | -4.39% (inactive)
CC(C)(C)NC(=O)c1cccc2c1-c1ccccc1C2=O | -12.1% [at 8 µM] (inactive)
CC1=C(C(=O)NC2CCCCC2C)C2(CCC(C)CC2)OC1=O (stereo unspecified) | -13% (inactive)
COc1ccc(C(C#N)CC(=O)c2ccc3c(c2)OCO3)cc1OC (stereo unspecified) | -3.73% (inactive)
Cc1cc(Br)cn2c(Cc3ccsc3)c(-c3ccc(F)cc3)nc12 | 0.336% (inactive)
COc1ccc(C(=O)Nc2ccc(NC(=O)c3cccc(F)c3)cn2)cc1 | -8.34% (inactive)
Cc1cccc(OCC(=O)NNC(=O)c2ccc3nc[nH]c3c2)c1 | -11.2% (inactive)
COc1ccc(C(=O)OCc2nc(N)nc(Nc3ccccc3C)n2)cc1OC | -13.4% (inactive)
COc1ccc(NC(=O)c2ccc(OCC3CCCO3)cc2)cc1OC (stereo unspecified) | 0.664% (inactive)
CC(OC(=O)c1ccc(Cl)nc1)C(=O)NC(C)(C)C (stereo unspecified) | -2.04% (inactive)
NS(=O)(=O)c1cc(C2(O)NC(=O)c3ccccc32)ccc1Cl (stereo unspecified) | -3.58% (inactive)
CCNC(=O)C[C@@H]1C=C[C@@H](NC(=O)NC2CCCCC2)[C@H](CO)O1 | -3.27% (inactive)
O=C(CSC1=NCCN1)Nc1cccc([N+](=O)[O-])c1 | -21.5% (inactive)

SMILES | activity change, negative = cytotoxicity
COc1ccc([C@@H]2[C@@H]3C(=O)N(C(C)(C)C)C(=O)[C@@H]3[C@]3(Cc4ccccc4)C(=O)N(c4ccc(C(F)(F)F)cc4)C(=O)N23)cc1 | -20.1% (inactive)
CCc1ccccc1N(C)S(=O)(=O)c1ccc(-c2cc(C)no2)s1 | -15% (inactive)
Cc1ccc(OCCC(=O)NNC(=O)c2ccc(Br)cc2)cc1 | -3.58% (inactive)
O=C(NCCCN1CCOCC1)c1cc(S(=O)(=O)N2CCOCC2)c(Cl)cc1Cl | -1.37% (inactive)
CN(C)CCCN1c2ccccc2Sc2ccccc21 | -24.3% (inactive)
O=C(NCCCN1CCOCC1)c1sc2cc(Cl)ccc2c1Cl | -1.96% (inactive)
COC(=O)C1CC23C=CCN4CCC5(c6ccccc6NC15C2C)C43 (stereo unspecified) | -14.9% (inactive)
COc1ccc(C(=O)NCC(c2ccco2)N2CCc3ccccc32)cc1 (stereo unspecified) | -17.2% (inactive)
COc1ccccc1NC(=O)C(=O)NCC(c1ccco1)N1CCc2ccccc21 (stereo unspecified) | 6.66% (inactive)
CCCc1nc(SC2CCCC2)c2c(=O)n(C)c(=O)n(C)c2n1 | -17.4% (inactive)
COc1ccc(NCC(=O)n2c(C)c(C)c3ccccc32)cc1 | -2.65% (inactive)
COc1cc(OC)cc(C(=O)N2CC(=O)Nc3ccccc32)c1 | -14% (inactive)
COc1ccc(/C=C2/CCCc3ccccc3C2=O)cc1 | -22.7% (inactive)
COC(=O)c1cn(C(=O)c2ccc(C)cc2C)c2ccccc12 | -20.2% (inactive)
O=C(NCc1cccnc1)c1cc(C2CCCCN2C(=O)CCCc2ccccc2)on1 (stereo unspecified) | -5.42% (inactive)
COc1ccccc1/C=N/NC(=O)c1cc2c(OC)c(OC)ccc2[nH]1 | -8.24% (inactive)
Cc1ccc(C)c(NC(=O)CCC(=O)N/N=C/c2cc([N+](=O)[O-])ccc2O)c1 | -10.3% (inactive)
CCCOCCOC(=O)c1[nH]c2c(c1C)C(=O)CC(c1cc(OC)ccc1OC)C2 (stereo unspecified) | 1.47% (inactive)
CN(CC(=O)Nc1ccc(Cl)c(C(F)(F)F)c1)C(=O)CCN1C(=O)C2CCCCC2C1=O (stereo unspecified) | -13.2% (inactive)
CCOC(=O)c1nc(C)sc1-c1ccnn1S(=O)(=O)c1ccccc1C(F)(F)F | -0.592% (inactive)
CC(=O)c1c(C)[nH]c(C(=O)OCC(=O)NCc2ccc(Cl)cc2)c1C | -21.3% (inactive)

SMILES | activity change, negative = cytotoxicity
O=C1NCCc2c1[nH]c1ccc([N+](=O)[O-])cc21 | -20.4% (inactive)
O=C(CCNC(=O)c1ccco1)Nc1nc(-c2ccccc2)cs1 | -11.4% (inactive)
COc1ccc2c(c1)/C(=C/c1cc(OC)c(OC)c(OC)c1)C(=O)N2 | -24.9% (inactive)
COc1cc(/C=C2\SC(=Nc3ccc(Cl)c(C(=O)O)c3)NC2=O)c(Br)c(Br)c1O | 4.23% (inactive)
Cc1nn(C2CCS(=O)(=O)C2)c2nc(C3CC3)cc(C(=O)Nc3cccc(C#N)c3)c12 (stereo unspecified) | -19.7% (inactive)
COc1ccc(C#Cc2ccc3c(c2)O[C@H](CN(C)C(=O)Nc2cccc(OC)c2)[C@H](C)CN([C@H](C)CO)S3(=O)=O)cc1 | -1.04% [at 23.5 µM] (inactive)
COc1ccc(CNCC(=O)Nc2ccccc2-n2cccc2)cc1 | -13.8% (inactive)
COc1ccc(NC(=O)C(=O)c2cn(CC(=O)N3CCCC3)c3ccccc23)cc1OC | -33.5% (inactive)
CCCCNC(=O)c1onc(CSc2ccccc2C)c1C(=O)O | -8.72% (inactive)
COc1cccc(C2=CC(c3ccccc3)n3nnnc3N2)c1 (stereo unspecified) | -18.3% (inactive)
CCOc1cc(N2CCOCC2)c(OCC)cc1NC(=O)CN1C(=O)NC2(CCCCC2)C1=O | -3.62% (inactive)
COCCCN=C1NN=C(c2cc(C)n(Cc3ccccc3Cl)c2C)CS1 | -14.4% (inactive)
C[C@H]1CNC(=O)c2c(C(=O)Nc3ccc(CNC(=O)OC(C)(C)C)cc3)ncn21 | -3.46% (inactive)
CC(=O)N(C)C[C@@H]1Oc2cc(C#Cc3ccc(F)cc3)ccc2S(=O)(=O)N([C@H](C)CO)C[C@@H]1C | -8.91% (inactive)
C[C@H](CO)N1C[C@H](C)[C@@H](CN(C)C(=O)NC2CCCCC2)Oc2cc(C#Cc3ccc(F)cc3)ccc2S1(=O)=O | 15.3% (inactive)
C[C@@H]1CN([C@H](C)CO)S(=O)(=O)c2ccc(C#Cc3cccc(F)c3)cc2O[C@@H]1CN(C)C(=O)NC1CCCCC1 | -27.1% (inactive)
C[C@H](CO)N1C[C@H](C)[C@H](CN(C)C(=O)NC2CCCC2)Oc2cc(C#Cc3ccc(F)cc3)ccc2S1(=O)=O | -13.8% (inactive)
C[C@H]1CN([C@@H](C)CO)S(=O)(=O)c2ccc(C#Cc3cccc(F)c3)cc2O[C@H]1CN(C)C(=O)NC1CCCCC1 | -26.2% (inactive)
C[C@H](CO)N1C[C@H](C)[C@H](CN(C)C(=O)NC2CCCCC2)Oc2cc(C#Cc3ccc(F)cc3)ccc2S1(=O)=O | -7.21% (inactive)
